# Measured values reported in paper PMC12864922, “TDP-43 directly inhibits mRNA accumulation in neurites through modulation of mRNA stability”.
# The full ranking holds about 9,900 sequences; the median of “r (bound/input frequency ratio)” is about 0.7, and the highest 2% start at about 6.5. This excerpt belongs to a sample that is enriched for the highest values.
# B1: ENSMUSG00000043670.242|Diras1|75:79;185:197;208:214;239:247 (ssRNA)
# RNA: GGGAGUUCUACAGUCCGACGAUCGCUUCGAUAUCCGCAUGCUACACCAGGUCUGUUCCAGGCUGUGGCAAGCUGGCUCCUGGCUCAGAAGUGACAAAGCUGCAGUACAGAGGCCUCACACACAGGUCAUCACCUCACAGUGGCUACAGACCAGGCUGUGGCCUGAGUGAGCUGGAACCUCUGGGGUGGGGACGAGAAAGAGAGAGGGAGAGAGAGGGGGGAGAGUGACACACACACACACAAGGGGGAGACACACACGGGGAAGAGUGAGAGAGAUAGAGUCAUACACACAGAGGGAGGGAGACUCUUGCGGUCGCACUAGUGUGGAAUUCUCGGGUGUCAAGG
# B2: ENSMUSG00000043670.237|Diras1|105:109;215:227;238:244 (ssRNA)
# RNA: GGGAGUUCUACAGUCCGACGAUCGCUUCGAUAUCCGCAUGCUAGGGGUGGGUGACACAGGCCUGUCUGAUGAGCACCAGGUCUGUUCCAGGCUGUGGCAAGCUGGCUCCUGGCUCAGAAGUGACAAAGCUGCAGUACAGAGGCCUCACACACAGGUCAUCACCUCACAGUGGCUACAGACCAGGCUGUGGCCUGAGUGAGCUGGAACCUCUGGGGUGGGGACGAGAAAGAGAGAGGGAGAGAGAGGGGGGAGAGUGACACACACACACACAAGGGGGAGACACACACGGGGAAGAGUGAGAGACUCUUGCGGUCGCACUAGUGUGGAAUUCUCGGGUGUCAAGG
# B3: ENSMUSG00000043670.241|Diras1|81:85;191:203;214:220;245:253 (ssRNA)
# RNA: GGGAGUUCUACAGUCCGACGAUCGCUUCGAUAUCCGCAUGCUAGAUGAGCACCAGGUCUGUUCCAGGCUGUGGCAAGCUGGCUCCUGGCUCAGAAGUGACAAAGCUGCAGUACAGAGGCCUCACACACAGGUCAUCACCUCACAGUGGCUACAGACCAGGCUGUGGCCUGAGUGAGCUGGAACCUCUGGGGUGGGGACGAGAAAGAGAGAGGGAGAGAGAGGGGGGAGAGUGACACACACACACACAAGGGGGAGACACACACGGGGAAGAGUGAGAGAGAUAGAGUCAUACACACAGAGGGACUCUUGCGGUCGCACUAGUGUGGAAUUCUCGGGUGUCAAGG
# B4: ENSMUSG00000043670.233|Diras1 (ssRNA)
# RNA: GGGAGUUCUACAGUCCGACGAUCGCUUCGAUAUCCGCAUGCUAUGUCUGUAUGGCUCUGUGUUUUCAGGGGUGGGUGACACAGGCCUGUCUGAUGAGCACCAGGUCUGUUCCAGGCUGUGGCAAGCUGGCUCCUGGCUCAGAAGUGACAAAGCUGCAGUACAGAGGCCUCAGUGUGAGGUCAUCACCUCACAGUGGCUACAGACCAGGCUGUGGCCUGAGUGAGCUGGAACCUCUGGGGUGGGGACGAGAAAGAGAGAGGGAGAGAGAGGGGGGAGAGUGAGUGUGUGUGUGUGAAGGGGGAGCUCUUGCGGUCGCACUAGUGUGGAAUUCUCGGGUGUCAAGG
# B5: ENSMUSG00000043670.234|Diras1 (ssRNA)
# RNA: GGGAGUUCUACAGUCCGACGAUCGCUUCGAUAUCCGCAUGCUAUAUGGCUCUGUGUUUUCAGGGGUGGGUGACACAGGCCUGUCUGAUGAGCACCAGGUCUGUUCCAGGCUGUGGCAAGCUGGCUCCUGGCUCAGAAGUGACAAAGCUGCAGUACAGAGGCCUCAGUGUGAGGUCAUCACCUCACAGUGGCUACAGACCAGGCUGUGGCCUGAGUGAGCUGGAACCUCUGGGGUGGGGACGAGAAAGAGAGAGGGAGAGAGAGGGGGGAGAGUGAGUGUGUGUGUGUGAAGGGGGAGAGUGUGCUCUUGCGGUCGCACUAGUGUGGAAUUCUCGGGUGUCAAGG
# B6: ENSMUSG00000043670.238|Diras1|99:103;209:221;232:238 (ssRNA)
# RNA: GGGAGUUCUACAGUCCGACGAUCGCUUCGAUAUCCGCAUGCUAGGUGACACAGGCCUGUCUGAUGAGCACCAGGUCUGUUCCAGGCUGUGGCAAGCUGGCUCCUGGCUCAGAAGUGACAAAGCUGCAGUACAGAGGCCUCACACACAGGUCAUCACCUCACAGUGGCUACAGACCAGGCUGUGGCCUGAGUGAGCUGGAACCUCUGGGGUGGGGACGAGAAAGAGAGAGGGAGAGAGAGGGGGGAGAGUGACACACACACACACAAGGGGGAGACACACACGGGGAAGAGUGAGAGAGAUAGACUCUUGCGGUCGCACUAGUGUGGAAUUCUCGGGUGUCAAGG
# B7: ENSMUSG00000043670.240|Diras1|87:91;197:209;220:226;251:259 (ssRNA)
# RNA: GGGAGUUCUACAGUCCGACGAUCGCUUCGAUAUCCGCAUGCUACUGUCUGAUGAGCACCAGGUCUGUUCCAGGCUGUGGCAAGCUGGCUCCUGGCUCAGAAGUGACAAAGCUGCAGUACAGAGGCCUCACACACAGGUCAUCACCUCACAGUGGCUACAGACCAGGCUGUGGCCUGAGUGAGCUGGAACCUCUGGGGUGGGGACGAGAAAGAGAGAGGGAGAGAGAGGGGGGAGAGUGACACACACACACACAAGGGGGAGACACACACGGGGAAGAGUGAGAGAGAUAGAGUCAUACACACACUCUUGCGGUCGCACUAGUGUGGAAUUCUCGGGUGUCAAGG
# B8: ENSMUSG00000043670.232|Diras1 (ssRNA)
# RNA: GGGAGUUCUACAGUCCGACGAUCGCUUCGAUAUCCGCAUGCUAGUGGUGUGUCUGUAUGGCUCUGUGUUUUCAGGGGUGGGUGACACAGGCCUGUCUGAUGAGCACCAGGUCUGUUCCAGGCUGUGGCAAGCUGGCUCCUGGCUCAGAAGUGACAAAGCUGCAGUACAGAGGCCUCAGUGUGAGGUCAUCACCUCACAGUGGCUACAGACCAGGCUGUGGCCUGAGUGAGCUGGAACCUCUGGGGUGGGGACGAGAAAGAGAGAGGGAGAGAGAGGGGGGAGAGUGAGUGUGUGUGUGUGAAGCUCUUGCGGUCGCACUAGUGUGGAAUUCUCGGGUGUCAAGG
# B9: ENSMUSG00000043670.236|Diras1|111:115;221:233;244:250 (ssRNA)
# RNA: GGGAGUUCUACAGUCCGACGAUCGCUUCGAUAUCCGCAUGCUAUUUUCAGGGGUGGGUGACACAGGCCUGUCUGAUGAGCACCAGGUCUGUUCCAGGCUGUGGCAAGCUGGCUCCUGGCUCAGAAGUGACAAAGCUGCAGUACAGAGGCCUCACACACAGGUCAUCACCUCACAGUGGCUACAGACCAGGCUGUGGCCUGAGUGAGCUGGAACCUCUGGGGUGGGGACGAGAAAGAGAGAGGGAGAGAGAGGGGGGAGAGUGACACACACACACACAAGGGGGAGACACACACGGGGAAGAGUCUCUUGCGGUCGCACUAGUGUGGAAUUCUCGGGUGUCAAGG
# Target: TDP-43 (Homo sapiens, UniProt Q13148 1-414)
# Experiment: RNA Bind-n-Seq with designed 260-mer pool; 25 mM Tris-HCl, 150 mM KCl, 3 mM MgCl2, BSA (printed 500 mg/mL), 20 units/mL SUPERase IN; pH not stated; 500 nM RNA pool, 1 h, 4 C; TDP-43 5, 50, 500 nM; high values mean tight binding
# Details: protein: recombinant; tags: SBP (GST cleaved off with PreScission; pGEX-GST-SBP)
# Outline: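 Duplicate measurements used two independent batches of recombinant SBP-tagged TDP-43, which was captured on streptavidin beads at 5, 50 or 500 nM. The beads were incubated with 500 nM of an in vitro-transcribed 260-nt 3′ UTR oligo pool for 1 h at 4 °C in 25 mM Tris-HCl, 150 mM KCl, 3 mM MgCl2, BSA and SUPERase IN. After washing, biotin elution, reverse transcription, PCR amplification and sequencing, binding was expressed as R: each oligo's normalized read abundance in the bound sample over its abundance in input.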
# TDP-43, sequence (Q13148 whole entry): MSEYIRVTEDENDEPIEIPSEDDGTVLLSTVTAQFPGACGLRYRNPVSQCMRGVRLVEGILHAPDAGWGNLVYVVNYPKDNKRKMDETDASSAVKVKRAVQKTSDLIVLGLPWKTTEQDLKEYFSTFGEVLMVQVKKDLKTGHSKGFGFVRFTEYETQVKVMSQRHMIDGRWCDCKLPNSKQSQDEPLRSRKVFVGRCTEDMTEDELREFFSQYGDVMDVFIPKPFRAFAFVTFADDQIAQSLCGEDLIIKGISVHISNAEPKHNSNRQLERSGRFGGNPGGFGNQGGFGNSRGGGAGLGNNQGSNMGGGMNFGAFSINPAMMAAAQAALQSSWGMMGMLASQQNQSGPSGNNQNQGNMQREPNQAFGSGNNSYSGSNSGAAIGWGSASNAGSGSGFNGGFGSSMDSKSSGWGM
row,Binder,binding signal
1,B1,12.1 R (bound/input frequency ratio)
2,B2,9.04 R (bound/input frequency ratio)
3,B3,4.89 R (bound/input frequency ratio)
4,B4,7.61 R (bound/input frequency ratio)
5,B5,6.5 R (bound/input frequency ratio)
6,B6,4.05 R (bound/input frequency ratio)
7,B7,3.45 R (bound/input frequency ratio)
8,B8,6.45 R (bound/input frequency ratio)
9,B9,3.82 R (bound/input frequency ratio)
